From PubChem BioAssay (EPA / NIEHS)
Values joined by “and” are separate entries in the source; they are usually repeats but may differ in a detail not shown here. Identical values can stand only once. Results filed as inconclusive are left out. Where a structure was tested more than once in an assay, its records may differ in their call. Active and inactive are the calls of the source. The calls were made as follows, unless noted: active = hit-call score of the fitted dose curve at least 0.9, where 1 is the maximum; inconclusive = response in the unintended direction; inactive = score below 0.9.

What was measured:
[1] = molecular target: zebrafish Estrogen Receptor (ER1), esr1 (gene 259252) (UniProt P57717); assay: ATG_zfER1_XSP2: Attagene TRANS-FACTORIAL Multi-Species (XSP2) HepG2 Assay for zebrafish Estrogen Receptor (ER1) (AID 2283816)
How it was run: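 After 24 h compound exposure, RNA from transfected HepG2 cells was reverse-transcribed and reporter transcripts resolved by capillary electrophoresis. The TRANS format reads exogenous zebrafish ER1-Gal4 chimera activity on GAL4-UAS elements; gain of signal against DMSO.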

[2] = system: zebrafish Estrogen Receptor (ER2a), gene 317734; assay: ATG_zfER2a_XSP2: Attagene TRANS-FACTORIAL Multi-Species (XSP2) HepG2 Assay for zebrafish Estrogen Receptor (ER2a) (AID 2283818);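 also: hits raise reporter mRNA so AC50 reflects activation of zebrafish ER2a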
How it was run: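 Multiplexed trans-reporter readout: RT-PCR then capillary electrophoresis of reporter transcripts after 24 h compound treatment. Human HepG2 carries transfected zebrafish ER2a-Gal4 chimera; 3 nM 6-alpha-fluorotestosterone plus 1.5 nM norgestrel present. Induction scored against DMSO.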

[3] = system: frog Estrogen Receptor (ER), gene 398734; assay: ATG_frER1_XSP2: Attagene TRANS-FACTORIAL Multi-Species (XSP2) HepG2 Assay for frog Estrogen Receptor (ER) (AID 2283821);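 also: hits raise reporter mRNA above DMSO baseline so potency means agonist or activator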
How it was run: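 HepG2 cells transiently transfected with multiplexed GAL4-UAS reporter units expressing chimeric NR-Gal4 proteins (TRANS format) were dosed for 24 h. Reporter mRNA was quantified by RT-PCR, FAM primer extension, HpaI digestion and capillary electrophoresis; gain of signal relative to DMSO.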

[4] = system: zebrafish Estrogen Receptor (ER2b), gene 317733; assay: ATG_zfER2b_XSP2: Attagene TRANS-FACTORIAL Multi-Species (XSP2) HepG2 Assay for zebrafish Estrogen Receptor (ER2b) (AID 2283823);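 also: fitted upward as reporter gain over DMSO so potency reflects activation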
How it was run: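 Reporter transcripts quantified by RT-PCR, fluorescent labelling and capillary electrophoresis after 24 h dosing of transfected HepG2 expressing zebrafish ER2b-GAL4 fusion. Medium contained 3 nM 6-alpha-fluorotestosterone plus 1.5 nM norgestrel; DMSO baseline.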

[5] = ATG_M_32_XSP2: Attagene TRANS-FACTORIAL Multi-Species (XSP2) HepG2 Assay for M19 Transcription Factor (Internal Marker) (AID 2283826)
How it was run: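 HepG2 cells transiently transfected with GAL4-UAS reporter units; XSP2 panel included 3 nM 6-alpha-fluorotestosterone and 1.5 nM norgestrel for androgen receptor stimulation. Reporter mRNA read 24 h post-dosing by RT-PCR/capillary electrophoresis; fitted upward versus DMSO.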

[6] = molecular target: Estrogen receptor (Homo sapiens) (UniProt P03372); assay: ATG_hERa_XSP2: Attagene TRANS-FACTORIAL Multi-Species (XSP2) HepG2 Assay for human Estrogen Receptor (ERa) (AID 2283827)
How it was run: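 Trans-activation of exogenous human ERa-Gal4 chimera read in HepG2 as reporter transcript after 24 h exposure; medium included 3 nM 6-alpha-fluorotestosterone and 1.5 nM norgestrel. Quantified by RT-PCR with capillary electrophoresis, positive-direction fitting against DMSO.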

[7] = system: frog Estrogen Receptor (ER2), gene 100174814; assay: ATG_frER2_XSP2: Attagene TRANS-FACTORIAL Multi-Species (XSP2) HepG2 Assay for frog Estrogen Receptor (ER2) (AID 2283828)
How it was run: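 Read-out: reporter transcript levels by RT-PCR with 6-FAM primer extension, HpaI digestion and capillary electrophoresis, scored as induction over DMSO control. Transfected HepG2 carrying Xenopus ER2–GAL4 chimera; compounds incubated 24 h.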

[8] = molecular target: Peroxisome proliferator-activated receptor gamma (Homo sapiens) (UniProt P37231); assay: ATG_hPPARg_XSP2: Attagene TRANS-FACTORIAL Multi-Species (XSP2) HepG2 Assay for human Peroxisome Proliferator-activated Receptor gamma (PPARg) (AID 2283829);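 also: actives raise reporter mRNA above DMSO so AC50 reflects PPARg activation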
How it was run: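 HepG2 cells transiently transfected with GAL4-UAS reporter units driven by chimeric NR-Gal4 proteins; androgen receptor stimulated with 3 nM 6-alpha-fluorotestosterone and 1.5 nM norgestrel. After 24 h, reporter mRNA quantified by RT-PCR and capillary electrophoresis versus DMSO.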

[9] = molecular target: mouse Peroxisome Proliferator-activated Receptor gamma (PPARg), Pparg (gene 19016) (UniProt P37238); assay: ATG_mPPARg_XSP2: Attagene TRANS-FACTORIAL Multi-Species (XSP2) HepG2 Assay for mouse Peroxisome Proliferator-activated Receptor gamma (PPARg) (AID 2283830);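 also: hits are gains in reporter mRNA above DMSO so AC50 marks activation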
How it was run: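 Multiplexed TRANS reporter readout: after 24 h chemical exposure of transfected HepG2 cells (with 3 nM 6-alpha-fluorotestosterone, 1.5 nM norgestrel present), RNA reverse-transcribed, amplified, 6-FAM-labelled and resolved by capillary electrophoresis; mouse PPARg-Gal4 induction scored against DMSO.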

[10] = molecular target: Nuclear receptor subfamily 1 group I member 2 (Mus musculus) (UniProt O54915); assay: ATG_mPXR_XSP2: Attagene TRANS-FACTORIAL Multi-Species (XSP1) HepG2 Assay for mouse Pregnane X Receptor (PXR) (AID 2283831)
How it was run: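 HepG2 cells transiently transfected with GAL4-UAS reporter units expressing chimeric NR-Gal4 proteins; 24 h compound exposure. Reporter mRNA quantified by RT-PCR and capillary electrophoresis fluorescence; gain of signal fitted against DMSO.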

[11] = molecular target: zebrafish Thyroid Hormone Receptor alpha (TRa), thraa (gene 30670) (UniProt Q98867); assay: ATG_zfTRa_XSP2: Attagene TRANS-FACTORIAL Multi-Species (XSP1) HepG2 Assay for zebrafish Thyroid Hormone Receptor alpha (TRa) (AID 2283832);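 also: actives raise zebrafish TRa-Gal4 reporter transcript above DMSO baseline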
How it was run: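 Readout is reporter mRNA induction, quantified by RT-PCR and capillary electrophoresis with fluorescent labelling, after 24 h compound exposure of transiently transfected HepG2 cells carrying NR-Gal4 chimera reporters. Activity fitted upward relative to DMSO.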

[12] = system: zebrafish Peroxisome Proliferator-activated Receptor gamma (PPARg), gene 557037; assay: ATG_zfPPARg_XSP2: Attagene TRANS-FACTORIAL Multi-Species (XSP2) HepG2 Assay for zebrafish Peroxisome Proliferator-activated Receptor gamma (PPARg) (AID 2283833);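 also: reporter mRNA from a zebrafish PPARg GAL4 chimera measured by RT-PCR and capillary electrophoresis; actives increase reporter signal over DMSO so AC50 reflects activation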
How it was run: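 HepG2 cells transiently transfected with multiplexed GAL4-UAS reporter units expressing chimeric NR-Gal4 receptors, dosed 24 h. Reporter mRNA quantified by RT-PCR, fluorescent labelling, HpaI digestion and capillary electrophoresis; gain of signal fitted against DMSO.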

[13] = system: turtle Thyroid Hormone Receptor, alpha (TRa), gene 101949057; assay: ATG_trTRa_XSP2: Attagene TRANS-FACTORIAL Multi-Species (XSP1) HepG2 Assay for turtle Thyroid Hormone Receptor, alpha (TRa) (AID 2283834);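 also: hits raise reporter mRNA over the DMSO baseline so AC50 marks activators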
How it was run: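 HepG2 cells transiently transfected with GAL4-UAS reporter units for chimeric turtle TRa-Gal4; mRNA measured 24 h after dosing by RT-PCR and capillary electrophoresis fluorescence, gain of signal fitted against DMSO.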

[14] = ATG_M_61_XSP2: Attagene TRANS-FACTORIAL Multi-Species (XSP2) HepG2 Assay for M61 Transcription Factor (Internal Marker) (AID 2283835; active = hit-call score of the fitted dose curve at least 0.9, where 1 is the maximum; inactive = score below 0.9;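 also: active means a rise in signal above the DMSO baseline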)
How it was run: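 Internal background marker, read as RT-PCR/capillary-electrophoresis reporter mRNA 24 h post-dose in transiently transfected HepG2 cells. Androgen receptor stimulated with 3 nM 6-alpha-fluorotestosterone plus 1.5 nM norgestrel; gain of signal versus DMSO analysed.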

[15] = ATG_XTT_Cytotoxicity_XSP2: Cytotoxicity Assessment in the Attagene TRANS-FACTORIAL Multi-Species (XSP2) HepG2 Assay (AID 2283837)
How it was run: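 XTT-based cell number read-out in human HepG2 liver cells carrying transfected reporter units, measured 24 h after chemical dosing. Activity is signal loss versus DMSO baseline.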

[16] = molecular target: human Thyroid hormone Receptor alpha (TRa), THRA (gene 7067) (UniProt P10827); assay: ATG_hTRa_XSP2: Attagene TRANS-FACTORIAL Multi-Species (XSP2) HepG2 Assay for human Thyroid hormone Receptor alpha (TRa) (AID 2283838)
How it was run: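 Gain-of-signal in reporter mRNA, relative to DMSO, after 24 h dosing of transfected HepG2; quantitation by RT-PCR fragment analysis on capillary electrophoresis.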

[17] = molecular target: frog Thyroid hormone Receptor alpha (TRa), thra-a (gene 397942) (UniProt P15204); assay: ATG_frTRa_XSP2: Attagene TRANS-FACTORIAL Multi-Species (XSP2) HepG2 Assay for frog Thyroid hormone Receptor alpha (TRa) (AID 2283839);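 as to AC50: AC50 reflects induction of frog TRa-driven reporter mRNA above DMSO baseline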
How it was run: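 HepG2 transiently transfected with multiplexed GAL4-UAS reporters driven by frog TRa-Gal4 chimeras; 24 h chemical exposure. Reporter mRNA quantified by RT-PCR, FAM labelling, HpaI digestion and capillary electrophoresis; gain of signal versus DMSO.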

[18] = ATG_M_19_XSP2: Attagene TRANS-FACTORIAL Multi-Species (XSP2) HepG2 Assay for M32 Transcription Factor (Internal Marker) (AID 2283822)
How it was run: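 Internal background marker in a multi-species nuclear receptor TRANS panel: transfected HepG2 cells exposed 24 h, with 3 nM 6-alpha-fluorotestosterone and 1.5 nM norgestrel present. Readout is RT-PCR of reporter transcripts resolved by capillary electrophoresis, gain-of-signal versus DMSO.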

[19] = system: chicken Androgen Receptor (AR), gene 422165; assay: ATG_chAR_XSP2: Attagene TRANS-FACTORIAL Multi-Species (XSP2) HepG2 Assay for chicken Androgen Receptor (AR) (AID 2283819);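 also: hits raise reporter mRNA above DMSO so potency is for activation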
How it was run: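 Readout is reporter mRNA induction via RT-PCR/capillary electrophoresis after 24 h chemical exposure, positive direction relative to DMSO. Transiently transfected HepG2 express chimeric chicken AR–GAL4; AR stimulated by 3 nM 6-alpha-fluorotestosterone and 1.5 nM norgestrel.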

[20] = system: frog Androgen Receptor (AR), gene 399456; assay: ATG_frAR_XSP2: Attagene TRANS-FACTORIAL Multi-Species (XSP2) HepG2 Assay for frog Androgen Receptor (AR) (AID 2283824);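 also: reporter mRNA from GAL4-UAS units driven by Xenopus AR-Gal4 chimera; actives raise reporter signal above DMSO so AC50 reflects agonist-like induction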
How it was run: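 Reporter transcript induction, read by RT-PCR with fluorescent capillary electrophoresis, in human liver HepG2 cells carrying an exogenous Xenopus AR-Gal4 fusion and GAL4-driven reporters; chemical exposure 24 hours, activity scored upward against DMSO controls.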

Measured: AC50

Chain of Peroxisome proliferator-activated receptor gamma (Homo sapiens) (P37231 whole entry, looked up, the tested form may be a part): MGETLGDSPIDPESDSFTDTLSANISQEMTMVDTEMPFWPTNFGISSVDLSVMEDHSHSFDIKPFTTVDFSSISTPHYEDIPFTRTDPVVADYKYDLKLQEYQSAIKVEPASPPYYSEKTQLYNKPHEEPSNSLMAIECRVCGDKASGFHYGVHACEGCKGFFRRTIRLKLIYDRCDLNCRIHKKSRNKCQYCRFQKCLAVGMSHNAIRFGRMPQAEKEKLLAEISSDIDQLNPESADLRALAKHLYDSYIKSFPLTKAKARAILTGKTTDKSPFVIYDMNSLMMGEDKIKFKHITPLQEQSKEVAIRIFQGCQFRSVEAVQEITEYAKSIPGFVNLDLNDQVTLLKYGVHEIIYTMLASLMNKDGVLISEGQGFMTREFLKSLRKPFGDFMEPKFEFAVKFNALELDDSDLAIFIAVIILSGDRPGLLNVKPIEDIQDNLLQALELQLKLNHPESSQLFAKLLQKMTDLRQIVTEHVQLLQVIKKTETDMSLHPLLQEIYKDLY
Chain of human Thyroid hormone Receptor alpha (TRa), THRA (gene 7067) (P10827 whole entry, looked up, the tested form may be a part): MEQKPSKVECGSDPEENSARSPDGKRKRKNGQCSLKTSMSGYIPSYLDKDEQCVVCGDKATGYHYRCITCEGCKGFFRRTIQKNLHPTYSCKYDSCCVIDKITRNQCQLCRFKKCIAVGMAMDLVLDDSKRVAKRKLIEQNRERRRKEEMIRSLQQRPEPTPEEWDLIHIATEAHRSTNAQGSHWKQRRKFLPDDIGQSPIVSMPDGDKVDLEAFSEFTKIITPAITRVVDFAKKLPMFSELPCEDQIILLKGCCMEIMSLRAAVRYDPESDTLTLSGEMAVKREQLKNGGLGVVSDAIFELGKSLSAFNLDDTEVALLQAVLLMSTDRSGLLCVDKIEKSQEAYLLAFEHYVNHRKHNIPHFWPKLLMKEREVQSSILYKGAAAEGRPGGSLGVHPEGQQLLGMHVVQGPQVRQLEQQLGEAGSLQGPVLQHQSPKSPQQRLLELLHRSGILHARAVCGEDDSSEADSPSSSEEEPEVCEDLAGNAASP
Chain of frog Thyroid hormone Receptor alpha (TRa), thra-a (gene 397942) (P15204 whole entry, looked up, the tested form may be a part): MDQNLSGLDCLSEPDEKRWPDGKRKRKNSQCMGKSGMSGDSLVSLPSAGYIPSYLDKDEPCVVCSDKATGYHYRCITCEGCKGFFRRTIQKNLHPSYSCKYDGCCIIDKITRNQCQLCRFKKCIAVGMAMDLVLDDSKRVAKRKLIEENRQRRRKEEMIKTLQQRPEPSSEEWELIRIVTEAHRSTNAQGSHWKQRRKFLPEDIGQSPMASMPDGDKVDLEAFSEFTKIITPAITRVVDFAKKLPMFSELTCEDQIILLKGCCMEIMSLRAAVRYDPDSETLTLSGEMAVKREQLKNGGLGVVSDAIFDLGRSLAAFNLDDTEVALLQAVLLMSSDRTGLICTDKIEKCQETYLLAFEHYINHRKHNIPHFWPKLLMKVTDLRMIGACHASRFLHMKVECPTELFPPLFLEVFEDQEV
Chain of Nuclear receptor subfamily 1 group I member 2 (Mus musculus) (O54915 whole entry, looked up, the tested form may be a part): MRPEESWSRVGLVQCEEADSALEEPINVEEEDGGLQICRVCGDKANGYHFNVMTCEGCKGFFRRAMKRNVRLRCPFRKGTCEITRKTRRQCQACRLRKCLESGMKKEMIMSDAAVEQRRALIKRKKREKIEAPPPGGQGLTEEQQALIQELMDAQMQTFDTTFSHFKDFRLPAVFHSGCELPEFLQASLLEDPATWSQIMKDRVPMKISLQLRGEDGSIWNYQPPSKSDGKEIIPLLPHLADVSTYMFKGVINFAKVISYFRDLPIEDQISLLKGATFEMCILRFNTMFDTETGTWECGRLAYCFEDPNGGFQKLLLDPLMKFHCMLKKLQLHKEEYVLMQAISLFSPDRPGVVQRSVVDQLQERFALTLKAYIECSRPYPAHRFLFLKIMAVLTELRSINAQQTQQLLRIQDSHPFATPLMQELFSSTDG
Chain of zebrafish Estrogen Receptor (ER1), esr1 (gene 259252) (P57717 whole entry, looked up, the tested form may be a part): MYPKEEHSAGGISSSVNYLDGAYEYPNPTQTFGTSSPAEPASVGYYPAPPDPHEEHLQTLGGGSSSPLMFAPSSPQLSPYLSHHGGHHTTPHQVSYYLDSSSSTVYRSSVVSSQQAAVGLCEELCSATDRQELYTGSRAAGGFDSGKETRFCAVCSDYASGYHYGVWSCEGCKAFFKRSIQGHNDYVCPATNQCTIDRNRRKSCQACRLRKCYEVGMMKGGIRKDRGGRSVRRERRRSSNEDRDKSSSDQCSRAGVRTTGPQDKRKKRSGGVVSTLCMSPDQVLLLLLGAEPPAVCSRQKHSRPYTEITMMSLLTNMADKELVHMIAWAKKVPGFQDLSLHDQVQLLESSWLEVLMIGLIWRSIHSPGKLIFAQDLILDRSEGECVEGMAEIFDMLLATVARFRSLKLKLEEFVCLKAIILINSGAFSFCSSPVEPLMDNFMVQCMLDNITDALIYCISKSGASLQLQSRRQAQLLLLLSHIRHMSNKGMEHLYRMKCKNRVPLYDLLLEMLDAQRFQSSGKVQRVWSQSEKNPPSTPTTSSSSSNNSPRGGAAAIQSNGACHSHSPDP
Chain of Estrogen receptor (Homo sapiens) (P03372 whole entry, looked up, the tested form may be a part): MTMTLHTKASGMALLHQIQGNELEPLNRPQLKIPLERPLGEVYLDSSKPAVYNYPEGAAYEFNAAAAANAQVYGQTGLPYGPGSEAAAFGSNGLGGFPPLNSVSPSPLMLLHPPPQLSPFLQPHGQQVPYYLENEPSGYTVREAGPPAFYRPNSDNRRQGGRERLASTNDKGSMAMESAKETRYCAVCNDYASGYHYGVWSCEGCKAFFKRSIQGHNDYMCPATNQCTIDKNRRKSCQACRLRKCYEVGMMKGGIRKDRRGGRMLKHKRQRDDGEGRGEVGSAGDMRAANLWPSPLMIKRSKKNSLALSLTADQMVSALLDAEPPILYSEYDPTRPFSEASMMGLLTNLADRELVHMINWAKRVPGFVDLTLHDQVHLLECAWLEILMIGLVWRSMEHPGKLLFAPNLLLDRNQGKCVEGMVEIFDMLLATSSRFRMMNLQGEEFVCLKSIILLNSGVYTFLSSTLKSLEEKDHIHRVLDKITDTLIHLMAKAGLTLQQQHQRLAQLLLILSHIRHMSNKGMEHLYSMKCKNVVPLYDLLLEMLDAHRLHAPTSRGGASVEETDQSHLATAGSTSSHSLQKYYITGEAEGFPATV
Chain of zebrafish Thyroid Hormone Receptor alpha (TRa), thraa (gene 30670) (Q98867 whole entry, looked up, the tested form may be a part): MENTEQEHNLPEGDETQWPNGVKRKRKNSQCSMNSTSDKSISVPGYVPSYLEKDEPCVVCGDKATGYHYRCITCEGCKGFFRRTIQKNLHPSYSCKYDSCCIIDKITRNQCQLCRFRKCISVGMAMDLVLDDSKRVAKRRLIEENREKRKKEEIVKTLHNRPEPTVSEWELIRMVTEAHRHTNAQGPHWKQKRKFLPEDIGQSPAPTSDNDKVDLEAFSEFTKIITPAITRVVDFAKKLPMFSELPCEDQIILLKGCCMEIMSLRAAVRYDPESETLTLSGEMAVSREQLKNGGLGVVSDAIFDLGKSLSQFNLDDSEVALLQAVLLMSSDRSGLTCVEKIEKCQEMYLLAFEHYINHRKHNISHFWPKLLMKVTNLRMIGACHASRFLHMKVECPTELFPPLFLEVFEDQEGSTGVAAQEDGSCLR
Chain of mouse Peroxisome Proliferator-activated Receptor gamma (PPARg), Pparg (gene 19016) (P37238 whole entry, looked up, the tested form may be a part): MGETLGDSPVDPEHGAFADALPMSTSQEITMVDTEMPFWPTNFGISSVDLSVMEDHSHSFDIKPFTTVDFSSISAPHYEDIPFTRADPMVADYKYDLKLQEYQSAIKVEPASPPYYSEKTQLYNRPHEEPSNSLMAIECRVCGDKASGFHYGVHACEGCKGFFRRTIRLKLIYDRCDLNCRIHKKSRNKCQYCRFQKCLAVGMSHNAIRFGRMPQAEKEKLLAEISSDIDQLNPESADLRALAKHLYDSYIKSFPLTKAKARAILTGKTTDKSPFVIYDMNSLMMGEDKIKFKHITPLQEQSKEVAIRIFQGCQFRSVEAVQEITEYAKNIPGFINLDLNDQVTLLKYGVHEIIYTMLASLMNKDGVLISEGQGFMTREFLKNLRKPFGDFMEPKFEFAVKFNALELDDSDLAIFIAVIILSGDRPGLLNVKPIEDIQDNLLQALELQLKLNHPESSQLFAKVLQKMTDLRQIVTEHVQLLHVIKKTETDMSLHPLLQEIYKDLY

CC(C)(C)C(O)/C(=C\c1ccc(Cl)cc1Cl)n1cncn1 (configuration not stated)
active: [4] 44 µM and 14.4 µM | [6] 13.2 µM and 17 µM | [7] 23.1 µM and 8.13 µM | [8] 46.7 µM and 47.6 µM | [9] 33.4 µM and 20.8 µM | [10] 1.24 µM and 1.41 µM | [15] 100 µM
not listed: [18] | [19] | [20]
inactive: all other assays above

CCCN(CCC)c1c([N+](=O)[O-])cc(C(F)(F)F)cc1[N+](=O)[O-]
active: [4] 69.9 µM | [6] 18.8 µM | [7] 100 µM | [10] 1.88 µM
not listed: [12] | [13] | [15] | [16] | [19] | [20]
inactive: all other assays above

O=S1OCC2C(CO1)C1(Cl)C(Cl)=C(Cl)C2(Cl)C1(Cl)Cl (configuration not stated)
inactive: [1] | [3] | [7] | [8] | [10] | [11] | [14] | [17]
active: [4] 10 µM | [6] 1.04 µM

Oc1ccc(Cl)cc1Cc1ccccc1
inactive: [2] | [7] | [9] | [10] | [12] | [13] | [14] | [16]
active: [4] 14.6 µM | [8] 10 µM | [17] 10 µM

CCCN(CCOc1c(Cl)cc(Cl)cc1Cl)C(=O)n1ccnc1
active: [8] 16.6 µM | [9] 20.4 µM | [10] 0.108 µM
not listed: [6] | [13] | [15] | [18] | [19] | [20]
inactive: all other assays above

O=S(=O)(O)C(F)(F)C(F)(F)C(F)(F)C(F)(F)C(F)(F)C(F)(F)C(F)(F)C(F)(F)F
active: [4] 146 µM | [8] 119 µM | [9] 145 µM
inactive: [2] | [19] | [3] | [5] | [10] | [12] | [14]

COP(=S)(OC)Oc1ccc(SC)c(C)c1
inactive: [1] | [11] | [12] | [13] | [14] | [16] | [17]
active: [2] 27.8 µM | [3] 27.3 µM | [4] 59 µM | [6] 8.43 µM | [7] 26.8 µM | [8] 34.2 µM | [9] 35.8 µM | [10] 1.94 µM

CC1(C)C(C=C(Cl)Cl)C1C(=O)OC(C#N)c1ccc(F)c(Oc2ccccc2)c1 (configuration not stated)
inactive: [2] | [19] | [3] | [18] | [5] | [6] | [11] | [13]
active: [8] 20.5 µM | [9] 10.9 µM | [10] 1.97 µM | [12] 19.8 µM | [17] 37.1 µM

O=C(O)C(F)(F)C(F)(F)C(F)(F)C(F)(F)C(F)(F)C(F)(F)C(F)(F)F
active: [2] 100 µM | [4] 124 µM | [7] 64.1 µM
inactive: [19] | [3] | [18] | [20] | [5] | [12] | [14] | [17]

COP(=S)(OC)Oc1ccc([N+](=O)[O-])cc1
inactive: [1] | [2] | [3] | [18] | [4] | [8] | [9] | [10] | [11] | [12] | [13] | [15] | [16] | [17]
active: [2] 26.7 µM | [4] 39.3 µM | [6] 31.1 µM and 40.7 µM | [7] 100 µM and 36.9 µM | [8] 27.7 µM | [9] 27 µM | [10] 41.4 µM

Oc1cc(Cl)ccc1Oc1ccc(Cl)cc1Cl
inactive: [3] | [5] | [7] | [11] | [12] | [14] | [16]
active: [2] 14.1 µM | [4] 16.1 µM | [8] 11.1 µM | [9] 15 µM | [10] 11.1 µM | [13] 4.84 µM | [17] 2.46 µM

CCOCN(C(=O)CCl)c1c(C)cccc1CC
inactive: [18] | [5] | [7]
active: [4] 100 µM | [8] 1.01 µM | [9] 2.14 µM | [10] 5.1 µM
